Laboratory results from PubChem BioAssay (NCI).
About 79,000 compounds went through this panel and 15% of them were active in at least one assay; those are over-represented in the sample as a whole. Rule as the data show it: active = growth inhibition above about 70%; inactive = the rest.

How the values were obtained:
[1] = NCI Yeast Anticancer Drug Screen. Data for the rad50 strain (AID 155);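 also: 0% = growth of vehicle-only cultures of the same strain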; conditions: S. cerevisiae rad50 strain growth inhibition; at 50.0 µM; stronger effect = higher value
Outline: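 Inhibition values express reduced yeast growth in compound-treated cultures relative to vehicle-treated controls.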

[2] = NCI Yeast Anticancer Drug Screen. Data for the mec2-1 strain (AID 157); conditions: S. cerevisiae mec2-1 strain, at 50.0 µM, stronger effect = higher value
Outline: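 Each compound was tested on mec2-1 yeast, a strain altered in DNA damage repair or cell cycle control. Growth inhibition is reported relative to vehicle.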

[3] = NCI Yeast Anticancer Drug Screen. Data for the sgs1 mgt1 strain (AID 161);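 also: 0% = growth of cultures given vehicle only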; conditions: S. cerevisiae sgs1 mgt1 strain, at 50.0 µM, stronger effect = higher value
Outline: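 Inhibition of yeast growth, normalised to vehicle-treated controls, is reported for a strain bearing genetic alterations in DNA damage repair.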

[4] = NCI Yeast Anticancer Drug Screen. Data for the cln2 rad14 strain (AID 165);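 also: 0% = growth equal to vehicle treated cultures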; conditions: S. cerevisiae cln2 rad14 strain, at 50.0 µM, stronger effect = higher value
Outline: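 Test compounds were added to cln2 rad14 yeast cultures; inhibition of growth was then determined by comparison with vehicle treatment.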

[5] = NCI Yeast Anticancer Drug Screen. Data for the bub3 strain (AID 167); conditions: S. cerevisiae bub3 mutant strain, at 50.0 µM, stronger effect = higher value
Outline: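 Steps: expose the mutant yeast strain to compound; grow alongside vehicle-treated cultures; measure growth; express inhibition against the vehicle cultures.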

[6] = NCI Yeast Anticancer Drug Screen. Data for the mlh1 rad18 strain (AID 175); conditions: S. cerevisiae mlh1 rad18 strain growth inhibition; at 50.0 µM; stronger effect = higher value
Outline: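 Inhibition values reflect reduced growth of mutant yeast versus vehicle-treated controls following compound exposure; the mutations affect DNA damage repair.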

Measured: growth inhibition

CCCCC1=C(C)CCC1=O
inactive: [1] 17.9% | [2] 8.9% | [3] 8.7% | [4] 6.55% | [5] 2.85% | [6] 4.85%

N#C/C(=C/c1cccc([N+](=O)[O-])c1)C(=O)O
inactive: [1] 38% | [2] 10.6% | [3] 22.6% | [4] 12.9% | [5] 15.8% | [6] 38%

O=C1OCCC2(CCN(Cc3ccccc3)CC2)O1
inactive: [1] 11.2% | [2] 9.35% | [3] 25.4% | [4] -0.3% | [5] -1.45% | [6] 24.3%

C[Si](C)(C)C#C[I+]c1ccccc1
inactive: [1] -27.6% | [2] -24.4% | [3] 12.7% | [4] 5.65% | [5] 8.95% | [6] -8.85%

Cc1ccc(/C=N/NS(=O)(=O)c2ccc(/C=C3\NC(=O)NC3=O)cc2)cc1
inactive: [1] -16.8% | [2] -6.1% | [3] -31.4% | [4] -6.55% | [5] -41.2% | [6] 1.75%

Cc1cc(Cl)nc(/N=C(\N)Nc2ccc(Cl)c(Cl)c2)n1
inactive: [1] -1.95% | [2] 5.45% | [3] -1.05% | [4] -11.7% | [5] 6.1% | [6] 7.6%

COC1OC(COS(C)(=O)=O)C(OS(C)(=O)=O)C(OS(C)(=O)=O)C1OS(C)(=O)=O (stereo unspecified)
inactive: [1] -2.8% | [2] -7.05% | [3] -26.4% | [4] -67% | [5] 1.4% | [6] 10.3%

CC(C)(C)OC(=O)N(CCCCNC(=O)C(F)(F)F)CCCNC(=O)C(F)(F)F
inactive: [1] -26.4% | [2] -30.3% | [3] -26% | [4] 11.6% | [5] -29.8% | [6] -86%

C/C(N=NC(=S)N(C)C)=C1\C=CC=CN1O
inactive: [1] -0.25% | [2] 11.8% | [3] 8.1% | [4] 55.6% | [5] 23.1% | [6] 38.9%

COc1ccc(C2CC(=O)N(CC(=O)O)C(=O)C2)cc1
inactive: [1] 13.9% | [2] 14.8% | [3] 8.3% | [4] -17% | [5] -9.4% | [6] 7.55%

O=C1C(Cl)N(c2c(Cl)cccc2Cl)C1c1c[nH]c2ccccc12 (stereo unspecified)
inactive: [1] -35.5% | [2] -43.6% | [3] -34.2% | [4] -22.4% | [5] -20.9% | [6] -41.8%

CCOC(=O)c1n[nH]c(C)c1C/C(=N/O)c1ccccc1
inactive: [1] -14.3% | [2] -24.4% | [3] -8.25% | [4] -14.9% | [5] -14.9% | [6] -35.9%

C1CCC2(CC1)CCCN2
inactive: [1] 7.15% | [2] 3.35% | [3] 1.4% | [4] -3.5% | [5] -1.75% | [6] 6.35%

CCOC(=O)C(Nc1cccc2ccccc12)C(=O)OCC
inactive: [1] 0.5% | [2] 19.1% | [3] 9.3% | [4] -5.2% | [5] 46.2% | [6] 25.7%

O=c1c(SCc2ccccc2Cl)c(SCc2ccccc2Cl)cnn1-c1ccccc1
inactive: [1] 10.7% | [2] -3.05% | [3] 12.6% | [4] 23.4% | [5] 7.15% | [6] 1.45%

COc1cccc(C2OC(N)=C(O)C2=O)c1 (stereo unspecified)
inactive: [1] -10.8% | [2] 1.9% | [3] 3.6% | [4] -11.2% | [5] 2.45% | [6] 22.2%

CC(=S)NC(=O)Nc1cccc2ccccc12
inactive: [1] 19.2% | [2] -8.45% | [3] 2.4% | [4] -50.6% | [5] -10.2% | [6] 10.8%

CCCNC(=O)N(CCN(C)C)S(=O)(=O)c1ccc(Cl)cc1
inactive: [1] -38.9% | [2] -6.75% | [3] -13.6% | [4] -18.9% | [5] -21.1% | [6] -17.4%

COc1ccc2nc3c(=O)[nH]c(=O)nc-3n(CC(O)C(O)C(O)CO)c2c1 (stereo unspecified)
inactive: [1] 24.9% | [2] 6.9% | [3] 16.1% | [4] 25.3% | [5] 10.9% | [6] 34.2%

S=c1cc(S)nc[nH]1
inactive: [1] 29% | [2] 8.3% | [3] 11.9% | [4] 20.9% | [5] 23.9% | [6] 9.45%

Oc1ccccc1C=NCCN(CCN=Cc1ccccc1O)c1ccccc1
inactive: [1] 21.1% | [2] 7.1% | [3] 26.1% | [4] 12.8% | [5] 8.9% | [6] 32.5%
